Experimental data: PubChem BioAssay (EPA / NIEHS)
Where “and” joins values, the source holds several entries; their conditions need not be identical. Equal values may be shown once. Inconclusive results are not listed. Where a structure was tested more than once in an assay, its records may differ in their call. Calls of active or inactive are those of the source. Rule for the calls: active = hit-call score of the fitted dose curve at least 0.9, where 1 is the maximum; inconclusive = response in the unintended direction; inactive = score below 0.9.

System: not listed separately
Assay: TOX21_p53_BLA_p5_viability: Viability Assessment in the Tox21 HCT-116 p53 Agonism Beta-lactamase Assay, Phase 5 (AID 2283600)
How it was run: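 Luciferase-coupled ATP quantitation of cells treated for 16 h (37C, 5% CO2) with test chemicals delivered in DMSO via a 217-fold dilution; 4000 cells/well; reagent incubated 30 min at room temperature before luminescence reading.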

Row | Compound | AC50 | outcome
1 | O=C1C(Cl)=C(Cl)C(=O)C(Cl)=C1Cl | 57.6 µM (active) and 56.4 µM (active) | –
2 | N#CCCCCC#N | – | inactive
3 | COc1cc(OC)c(OC)cc1C=O | – | inactive
4 | CC(C)c1ccc(O)cc1 | – | inactive
5 | CC(C)(c1cc(Cl)c(O)c(Cl)c1)c1cc(Cl)c(O)c(Cl)c1 | – | inactive
6 | [N-]=[N+]=CC(=O)OC[C@H](N)C(=O)O | – | inactive
7 | CC(C)CCCCCCCOP(=O)(Oc1ccccc1)Oc1ccccc1 | – | inactive
8 | C=CCN(CC=C)C(=O)C(Cl)Cl | – | inactive
9 | CC[N+](=O)[O-] | – | inactive
10 | CC(Cc1ccc(C(C)(C)C)cc1)CN1C[C@@H](C)O[C@@H](C)C1 (stereo not given in full) | – | inactive
11 | CCOC(=O)N(C)N=O | – | inactive
12 | O=CNC(N1CCN(C(NC=O)C(Cl)(Cl)Cl)CC1)C(Cl)(Cl)Cl (stereo not given) | – | inactive
13 | CCC[N+](=O)[O-] | – | inactive
14 | CC(C)(O)C#N | – | inactive
15 | S=c1[nH]c2ccccc2[nH]1 | – | inactive
16 | c1ccc(Nc2ccc3ccccc3c2)cc1 | – | inactive
17 | Cc1ccc(OP(=O)(Oc2ccc(C)cc2)Oc2ccc(C)cc2)cc1 (tested in a mixture with another compound) | – | inactive
18 | O=S(=O)(c1ccccc1)c1ccccc1 | – | inactive
19 | CC1(C)C(=O)NC(=O)NC1=O | – | inactive
20 | c1ccc(P(c2ccccc2)c2ccccc2)cc1 | – | inactive
21 | CCOC(=O)COc1ccc(Cl)cc1Cl | – | inactive
22 | N#Cc1cccc(C#N)c1 | – | inactive
23 | O=C1Nc2ccc(Cl)cc2C(c2ccccc2)=NC1O (stereo not given) | – | inactive

Target: Cellular tumor antigen p53 (Homo sapiens) (UniProt P04637)
Sequence (P04637 whole entry, looked up): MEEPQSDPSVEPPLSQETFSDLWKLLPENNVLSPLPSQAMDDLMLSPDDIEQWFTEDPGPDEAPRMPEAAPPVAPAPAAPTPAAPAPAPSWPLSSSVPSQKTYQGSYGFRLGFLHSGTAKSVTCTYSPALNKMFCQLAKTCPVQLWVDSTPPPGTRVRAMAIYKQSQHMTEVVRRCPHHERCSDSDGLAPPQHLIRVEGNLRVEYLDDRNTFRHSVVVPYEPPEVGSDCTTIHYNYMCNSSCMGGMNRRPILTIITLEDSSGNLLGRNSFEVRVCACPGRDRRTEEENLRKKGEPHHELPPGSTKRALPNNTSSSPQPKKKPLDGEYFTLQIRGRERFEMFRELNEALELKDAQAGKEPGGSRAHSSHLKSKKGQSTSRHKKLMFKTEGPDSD
Assay: TOX21_p53_BLA_p4_ratio: Tox21 HCT-116 p53 Agonism Beta-lactamase Assay, Ratio, Phase 4 (AID 2283601)
How it was run: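 Signal is the blue/green (460nm/530nm) ratio of cleaved versus uncleaved CCF4-AM substrate, read after 2 h substrate loading. Cells were HCT116 carrying the p53-responsive beta-lactamase reporter, dosed 16 h at 37C, 5% CO2; CellTiter-Glo measured in parallel.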

Row | Compound | outcome | AC50
24 | O=C1C(Cl)=C(Cl)C(=O)C(Cl)=C1Cl | inactive | 84.7 µM (active)
25 | N#CCCCCC#N | inactive | –
26 | CC1CCC(=O)O1 (stereo not given) | inactive | –
27 | COc1cc(OC)c(OC)cc1C=O | inactive | –
28 | CC(C)c1ccc(O)cc1 | inactive | –
29 | CC(C)(c1cc(Cl)c(O)c(Cl)c1)c1cc(Cl)c(O)c(Cl)c1 | inactive | 19.7 µM (active)
30 | O=C(NCNC(=O)NC1C(=O)NC(=O)N1CO)NC1C(=O)NC(=O)N1CO (stereo not given) | inactive | –
31 | [N-]=[N+]=CC(=O)OC[C@H](N)C(=O)O | inactive | –
32 | CC(C)CCCCCCCOP(=O)(Oc1ccccc1)Oc1ccccc1 | inactive | –
33 | C=CCN(CC=C)C(=O)C(Cl)Cl | inactive | –
34 | CC[N+](=O)[O-] | inactive | –
35 | CC(Cc1ccc(C(C)(C)C)cc1)CN1C[C@@H](C)O[C@@H](C)C1 (stereo not given in full) | inactive | –
36 | CCC[N+](=O)[O-] | inactive | –
37 | CC(C)(O)C#N | inactive | –
38 | S=c1[nH]c2ccccc2[nH]1 | inactive | –
39 | CCCCCc1cc(O)cc(O)c1 | inactive | –
40 | c1ccc(Nc2ccc3ccccc3c2)cc1 | inactive | 73.5 µM (active)
41 | CSc1nc(N=[N+]=[N-])nc(NC(C)C)n1 | inactive | –
42 | Cc1ccc(OP(=O)(Oc2ccc(C)cc2)Oc2ccc(C)cc2)cc1 (tested in a mixture with another compound) | inactive | –
43 | CCOC(=O)COc1ccc(Cl)cc1Cl | inactive | –
44 | N#Cc1cccc(C#N)c1 | inactive | –
45 | O=C1Nc2ccc(Cl)cc2C(c2ccccc2)=NC1O (stereo not given) | inactive | 86.7 µM (active)
46 | N#CC(c1ccccc1)c1ccccc1 | inactive | –
